# According to the supplement of paper PMC6555819:
# Key:
# Test in all cases: PBM binding z-score (relative to random genomic background probes); higher = stronger binding; sequences stand for … in GC…GCGATTGACAGCGTAGAATGAAGG
# [1] = test system: RARb homodimer (NR concentration 270 nM)
# Summary of the method: (§1)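 Custom Agilent 4×180K protein-binding microarrays carried double-stranded probes, each with a 34-nt variable region. These regions held direct-repeat seeds, single-nucleotide variants, half-site ablations and random human genomic background sequences. Ligand-free nuclear receptor dimers were incubated on the arrays for 1 h, antibodies against each partner (one per run) detected binding, and scanned fluorescence was regression-normalized. Binding z-scores take the random background probes as reference.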
# [2] = test system: RARg:RXRa (NR concentration 270 nM, RXRa partner concentration 90 nM)
# Summary of the method: as §1
# [3] = test system: RARg homodimer (NR concentration 270 nM)
# Summary of the method: as §1
# [4] = test system: RXRa DBDmut IVT, anti-RXR (DBD mutation: RXRa K156A/R161A, NR concentration 90 nM)
# Summary of the method: as §1
# [5] = test system: RXRa homodimer (NR concentration 180 nM)
# Summary of the method: as §1
# [6] = test system: THRa:RXRa (NR concentration 90 nM, RXRa partner concentration 90 nM)
# Summary of the method: as §1
# [7] = test system: THRa homodimer (NR concentration 90 nM)
# Summary of the method: as §1
# [8] = test system: VDR:RXRa (NR concentration 270 nM, RXRa partner concentration 90 nM)
# Summary of the method: as §1
# [9] = test system: VDR homodimer (NR concentration 270 nM)
# Summary of the method: as §1
Sequence,PBM binding z-score [1],PBM binding z-score [2],PBM binding z-score [3],PBM binding z-score [4],PBM binding z-score [5],PBM binding z-score [6],PBM binding z-score [7],PBM binding z-score [8],PBM binding z-score [9]
CGAACGAGGGCATGAATTGATAGCAAATGCCGAT,0.244,0.899,1.3,2.24,0.708,0.857,-0.496,0.33,0.297
ACTTCCGGGTCAACGAGGTTATAGCACGCGTATA,3.44,5.17,4.74,2.62,5.76,4.34,2.68,7.62,4.34
CTCGAAAGGTCGTGCTCAGGTGGGTATACCAAAC,2.65,4.38,3.96,1.68,4.59,2.57,0.504,3.24,1.08
CGTCCAAGGTCAGCAGGGCAGTGAAAGCGACGTG,4.12,5.28,5.9,2.63,3.74,3.61,1.9,2.87,1.02
TCTAGTTGGTCAAAGGTCACATACTCGAAATGCG,5.18,6.93,6.01,1.65,7.86,3.89,1.76,5.02,2.75
ATCTCTATGTAAAGTTCAGTGAAAGATCGATAGA,2.23,2.06,2.29,1.3,1.08,0.757,-0.304,1.26,2.03
TTATATAGGTAAAGGTGAAAGTCGAACGATATGA,1.64,1.68,1.27,-0.41,2.15,1.44,-0.395,1.07,-0.389
CGACCAAGGTCATAGGAGGTCAGTGAAGACAGAT,5.12,6.79,7.3,3.53,6.92,5.03,2.69,6.59,4.77
TCTCGGAGGACACGAAAGGTCATAGCTCGACATC,4.89,5.58,5.34,1.71,5.3,4.24,2.12,4.71,2.67
TCTAGTTGGCCAAAGGTCACACACTCGAAATGCG,5.04,6.5,6.31,1.5,7.78,3.78,1.77,4.93,2.27
CCTAGCAGGCCAGGGTCACTCATGCATTTCGCTT,2.68,2.82,1.97,0.745,2.96,2.79,1.04,2.14,1.31
ATCTCTAGGTAAAGTTCAGTCAAAGATCGATAGA,2.8,2.17,2.39,1.6,1.35,1.46,0.288,1.96,2.11
TCTATTAGTTGATTAGGGCACCCGAAACAGCGGA,0.537,0.623,0.797,1.22,0.445,0.654,0.582,0.698,0.203
ATATGTACGTTAAGGGTCATTCAGGTTGGTTCGC,3.82,3.89,2.96,2.12,4.64,3.3,1.45,5.64,4.32
AATACAGGGGCATCGTAGGCCAGAGTACGCACAG,1.13,0.978,1.23,0.834,0.784,2.47,-0.358,0.784,1.15
ATCTCTAGGTAAGAGTCAGTTCAGTGAAGAACGC,0.813,0.338,0.332,0.262,0.0582,0.853,0.649,0.748,0.916
TGACAAAGTTCAAAGGTAACGTAAGTATCCACAC,3.83,6.01,5.91,4.38,6.68,3.36,-0.0359,5.25,4.23
ACTAGTTGGTCAGCTGAGGTCACCCACAATTCGG,4.38,4.14,4.02,1.19,3.69,4.97,5.19,4.46,3.57
CCTATTAGTTGACAATAAGGGCAACCGAAGCTCG,1.52,1.04,0.963,0.782,0.644,1.8,0.906,1.09,0.927
GGAAGGAGGGCATTCGAGTTGATAGCATGGCGAT,1.15,0.897,1.34,1.47,0.679,2.83,0.445,2.46,2.01
CAAACTAGGTCACGAAAGGTTAAAGTCGAATGAC,4.85,6.19,6.18,1.95,5.5,4.67,1.78,5.27,1.8
TCTCGGAGGACACGACGGTCAGAGCTTTCCAGAG,1.53,0.617,1.65,0.193,0.0986,1.33,0.161,-0.164,-0.222
CCTATTAGTTGACCATAAGGGTAACCGAAGCTCG,1.5,1.01,0.877,0.493,0.639,1.3,1.19,0.776,1.2
GCTAGCAGGCCATTAGGGTCACTCAATGACGGGC,2.83,2.53,2.08,0.0923,2.42,3.37,2.03,4.6,1.91
ATTAGCAGGCCAAGTTTGGGTCACTCAAACAAAG,2.04,2.39,1.91,0.00898,0.882,2.69,0.986,0.833,0.34
GGTATTAGTTGAAAGGGCAACCGAATGATTCTCG,2.53,1.76,1.81,0.965,1.5,1.08,0.579,1.16,1.23
